According to the supplement of paper PMC11417369:
Whole data set: some 25,000 sequences, median “ln(normalized median fluorescence intensity)” near 6.7, cut for the highest 2% near 10. The entries come from a sample that favours the highest values as a whole.

What follows are sequences tested on PfHDP1 homeodomain (GST-tagged) (assay: gcPBM binding intensity (ln(normalized median fluorescence intensity)); higher = stronger DNA binding).
Procedure, shortened: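 An Agilent 4 × 180k array of primer-extended double-stranded 36-bp intergenic genomic probes, with negative controls, was incubated for 1 h with GST-tagged P. falciparum DNA-binding domains expressed in E. coli. Alexa488 anti-GST antibody detected bound protein, scanned at 488 nm. Binding intensity is the highest Masliner-normalised natural-log median intensity across replicate spots of either probe orientation.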

Sequence | gcPBM binding intensity (ln)
TCTTGTTCGCCCTATTGTACAAACATATATTGTGAT [XGTACX_site2884] | 7.27
TTTTCTATGCTAAACACACTCATTGTTACAAGTTTT [CACACA_site5531] | 6.78
AGGAAAATTATGAATGGTACAGAATATATTAGGAGA [XGTACX_site6282] | 7.46
TTTCTATATGGATTTGCACACATAAAAATGCTTATA [CACACA_site8751] | 10.2
TACACCCATAGACACACACACACGCATAAAAAAAAA [CACACA_site8428] | 6.85
TTTTTTTTTCCGTGTTGTACAAAAAAAAAGATTTTG [XGTACX_site3925] | 6.21
AATATATTTATGCTCATGCACTTTTTTTTTTTTTTT [GTGCAC_site9654] | 10
AGAGTACAAGTAAATACACACATATAGATGAAAATA [CACACA_site6635] | 6.88
ACTAGACAAAATATAATGCACACTATTATTTTTATT [CACACA_site2726] | 10.6
TTCTTACACGTTTGCACACTAAAATATATATATATA [CACACA_site434] | 10.7
TATATATATATATATGCACACATTTATACAATTTTA [CACACA_site2986] | 10.2
TCCTTAAAATATGGTTGTACGTACATCCTAGGTGTT [XGTACX_site7068] | 6.52
CATATATATATATATACACACATATATATTTTCTTT [CACACA_site1457] | 7.04
TATATATTGATATGCACACCTATGTATTGATGTATA [CACACA_site1073] | 10
TCGTATATGGATTTTGCACACAATTTTAATTTAAAT [CACACA_site4635] | 10.7
TATTTGTAAATCGATACACACATATATCTTAATATA [CACACA_site4273] | 6.28
TTATAATAATTTTATGCACACAGAAAAATACAAGGT [CACACA_site9169] | 10.2
TAATTACCATATGGTACACACATATATATATGTATA [CACACA_site3487] | 7.02
TGGAGGTCAGTTCACAGTACCCAGGAAATCTACGGA [XGTACX_site1995] | 5.93
ATATAAACACTGAATGCATGCACATATATATATATA [TGCATGCA_site940] | 9.37
AAATTACTAATGTGCACACATACTAACGTTTAAATA [CACACA_site3572] | 11.3
TAAAATAATATTTATGTGCACATATAATTATTAATT | 10.7
AAGAAAGGTTAAACATGTACATAAATATTTTACATA [XGTACX_site5024] | 6.28

Sequence | gcPBM binding intensity (ln)
TGTATGTTTGGGTGCACACATAAATATTATATATAG [CACACA_site3397] | 10.2
TTCATATAATTCATCTGTACATATTGATAGTATGCA [XGTACX_site6386] | 6.29
ACTGAAAAAAGAAATACACACATTCTGGATCAGATA [CACACA_site7760] | 6.39
GTTCATCACATATACACATGCATATTCTAATATGTA [TGCATGCA_site809] | 7.25
GTACACATATAATATACACACAACAAATATGCACAT [CACACA_site1010] | 10.6
TATATATATATATATGTGCACTGGACATATTTTTAT [GTGCAC_site9721] | 9.84
TAGATCATAACAATTGCACACATTTGCATTTATATT [CACACA_site1562] | 10.1
AATATAAAATAATGCACACATAAACAAAAAATCAAA [CACACA_site1371] | 10.4
AGATAAAAAAAGTACACACACACATATATATATATA [CACACA_site3072] | 9.22
AAGAAAAATATTCGTGTGCACAGAAGTATATGTGTG [GTGCAC_site9814] | 11
TTTAGTTTTTATATAGCACACATATTGTGATTATGT [CACACA_site8316] | 6.82
GTTAAAATTGGGGACGCATGTTCCTTTCCTTTTTTT [TGCATGCA_site1002] | 5.83
TTTTTAAAAAATAAGAAAAAATAAATATATTACAAA [XGTACX_negctrl_site191] | 6.58
TATATATCAAAAATATGTACACAGAAATATATATTA [XGTACX_site6997] | 6.96
TAAATTATAAATTGCACACATATTTTTATATTTATA [CACACA_site2976] | 10.2
AAAAATATTTAAAATACACACATATCTATAATATAT [CACACA_site7032] | 6.36
ATTTTTTTTTTTTTTTTTTTTGCACCATAAAATAAT [CACACA_negctrl_site1324] | 10.1
ATATTTTATGTAAAGGTGCAAAACAACATTAAAAAA | 9.97
ATATTTGTATAAATTGCACACTTTATTTTTTTTAAG [CACACA_site1558] | 9.86
CATATAAATATTTGTGCACACAATTATTAATAATTA [CACACA_site3884] | 11.2
TTATGGTGCAACATTATGCACACCGTTAAATAACTA [CACACA_site3846] | 11.4
TTATCATTTGGACACGCACACACACCGAAAAAGAAA [CACACA_site8008] | 7.13
AATCATATTAGTATGGTGCAATATATATATAAATAT [GTGCAC_site9800] | 10.5

Sequence | gcPBM binding intensity (ln)
TTGCAACTCTTCAATCGTACACATTATTTATTATAT [XGTACX_site1377] | 6.89
AAAATATAAATATATTGTACTGTTATATAATAAAAT [XGTACX_site2132] | 6.41
ATATATTTATTTTGTGCACACAACGCAAACCTTTTA [CACACA_site3508] | 11.3
ATTTATATTACCCTTGCATGTAGGTGCAATTTTTTT [TGCATGCA_site757] | 10.5
CACTGTAAATAGAAAGTGCAAAAATTGTAAATAAAA [GTGCAC_site9980] | 9
TATATCTTAATATTTACACACATGCGCACCCATAAA [CACACA_site5349] | 7.52
TAAAATAGAAATATATGTACATATATATATGTATAT [XGTACX_site4134] | 6.4
ATTATATACATATATGCACACAAAAAAATATATATT [CACACA_site8508] | 9.93
TAAGAAATAAATAGTACACACATAGACACCCACCCA [CACACA_site8429] | 7.64
AGTGGGATTTTTAATTGTACATAAATAATATCATAA [XGTACX_site4163] | 6.56
AGATAAAATATATATGCACACACATATATATTTCAT [CACACA_site9183] | 9.16
AATTCTTTATTATATGCACACGTACATATAATATAT [CACACA_site8621] | 9.66
GGGTTTTTAAAATGTAGTACATATGTAAACATCAAA [XGTACX_site1262] | 6.7
CCATAATATTATAGACGTACGAATATATATAAAAGA [XGTACX_site7295] | 7.24
GTGCAAAATATTTTTACACACAAATTCTTACAACAG [CACACA_site7556] | 7.77
GGACAAGTTAAACGCACACAAATATATACCCCCATA [CACACA_site4996] | 7.91
TTTAAAATGGGACTTTGAAAAAAAAAAAAAAAAACA [TGCATGCA_negctrl_site111] | 6.1
AAACAATATTCTCAAGTGCAAAAAGAAAAAAGAAAT | 9.37
GTATAATTATGTGCACGTACATATTTTATTATATAT [XGTACX_site8586] | 10.9
TGAATATTTATACATGCACACTAAAATAAAGAATCT [CACACA_site5351] | 8.07
ATATATATATTAATTACACACAAAAAAAAAAAAAAA [CACACA_site1165] | 7.49
TAATGTTGAGAATTTTGTACATATAGATCAATTTAT [XGTACX_site5426] | 6.33
AAAAAAAAAAAAAAAAGTACAAAAATATATATGCAT [XGTACX_site8392] | 6.48

Sequence | gcPBM binding intensity (ln)
TATAATGTATGTAGTGCACACCTCTATAATATATTA [CACACA_site8560] | 9.5
TAATTATCACATTGCACACACATTTCCTTTTACATT [CACACA_site3443] | 9.61
TATAAACATTAAAGGTGTACAATTTAATTTCAATTT [XGTACX_site2944] | 6.28
ATGCATATGTTTATTGCACACACCAAAAAGAAAACA [CACACA_site403] | 9.25
TTCTTAATATTGCATGCACACTATATAATAATTGAA [CACACA_site4720] | 9.18
TATGAATGCTTTTATGCACACGTACAAAAATATTAT [CACACA_site8851] | 9.99
ATAAAAATCAAAAAAAATACATAATAGTAATAATAA [GTGCAC_negctrl_site481] | 6.42
ATTATGAAATATCGTGCACACACGAATAATATAAGA [CACACA_site1294] | 9.49
TTGTTTTCACCAAATACACACAAGCATACACCCCAT [CACACA_site2717] | 7.34
TTAATATGTTTAACCATTTTACATAAATTGATTTGT [CACACA_negctrl_site1100] | 6.3
TAAAGAAACTATTCAACACACGGTCTAATTATTACA [CACACA_site1064] | 6.15
CTATAATATTAGTGCACACACAAAAATGTACTAAAC [CACACA_site6442] | 10.6
ATATGTATGTATTTATTATTGTGCATTGTATTTATA [CACACA_negctrl_site664] | 10.3
AATATTTTAAATATTGCATGCAATGAAAAATGTAAA [TGCATGCA_site139] | 7.73
GTACGTTACATAAATGTGCACATATTATATGCGAAG | 10.7
TAATGTACATAAACCGCACACATATAAAAAAATAAA [CACACA_site2851] | 6.79
ATTTTATGAAATGTTGCACACAAAAAACAACATGTT [CACACA_site8408] | 9.69
AAAAAAAAAAAACACACACACACACCCAAATATATA [CACACA_site150] | 6.84
TAATAAATCCTATATAGTACATATATGCAAGTATGT [XGTACX_site3955] | 6.97
ATATAATTAAAATGCTCACACACATAAAAAAAAATT [CACACA_site2148] | 8.58
GCTTGTACATTTTTAAAAAATGACTTCGAAAGGAAT [CACACA_negctrl_site453] | 7.01
